Reference: PubChem BioAssay AID624296 (National Center for Advancing Translational Sciences (NCATS), 2012)
The whole screen tested about 350,000 compounds, of which about 9,900 (2.8%) were called active. About 15% were inconclusive and are not listed. The call rests on the fitted dose curve; in most records, active means well fitted activation curve with a large enough effect; inconclusive means small, poorly fitted or top-dose-only effect; inactive means no such curve, though single readings can be large or run the other way. What follows is part of a selection rich in actives, with near analogues and random picks from the rest.

Test: A quantitative high throughput screen for small molecules that induce DNA re-replication in MCF 10a normal breast cells. Further: nearly all actives have a fitted effect of over 50% in size. On activity, positive = re-replication: % of control where 0% means no effect.
Details: MCF 10A DNA re-replication, Hoechst nuclear intensity, 48 h; series mostly up to 46.1 µM; activity, positive = re-replication: at the top concentration
Potency means the concentration at half of the fitted maximal effect.

| SMILES | activity, positive = re-replication | Potency |
| --- | --- | --- |
| C[C@H](NC(=O)c1[nH]cnc1C(=O)Nc1nccs1)c1ccccc1 | 5.81% (inactive) | – |
| CCn1c(=S)[nH]c2sc3c(c2c1=O)CCCCC3 | 7.93% (inactive) | – |
| CC(=O)Nc1ccc(S(=O)(=O)Nc2ccc(N3CCCCC3)cc2)cc1 | -20.7% (inactive) | – |
| O=C(Nc1ccccc1)c1ccc(NC(=O)c2cccs2)cc1 | 1.8% (inactive) | – |
| O=C(O)c1ccc([N+](=O)[O-])cc1Sc1ccsc1 | 5.85% (inactive) | – |
| N#Cc1c2c(c(-c3ccccc3)[nH]c1=O)CCCC2 | -3.44% (inactive) | – |
| Cc1ccsc1C(=O)NNC(=O)COc1ccc(Br)cc1 | 2.39% (inactive) | – |
| CSc1ncccc1C(=O)Nc1cccc(S(=O)(=O)N2CCOCC2)c1 | 7.68% (inactive) | – |
| CCOc1cc(/C=C/C(=O)OCC(=O)NCCN2C(=O)CSC2=O)ccc1OCC(C)C | -2.28% (inactive) | – |
| O=C(Nc1cccc(S(=O)(=O)NC2=NCCC2)c1)c1ccc(F)cc1F | -17.2% (inactive) | – |
| O=C(CNCCC1=CCCCC1)Nc1ccccc1N1CCCCCC1 | – | 20.6 µM (active) |
| COc1ccc2c(c1OC)C(=O)OC2Nc1nc(-c2ccccc2)cs1 (centres undefined) | – | 4.61 µM (active) |
| O=C(COC(=O)c1ccccn1)Nc1cccc2ccccc12 | -0.533% (inactive) | – |
| O=C(Nc1ccc(S(=O)(=O)N2CCOCC2)cc1)C1CCN(S(=O)(=O)c2ccc(Cl)cc2)CC1 | -0.304% (inactive) | – |
| Cc1cccn2c(=O)c3cc(C(=O)N4COCC4(C)C)n(C)c3nc12 | 11% (inactive) | – |
| CCC(=O)Nc1ccc(S(=O)(=O)NCC2CCCO2)cc1 (centres undefined) | 6.52% (inactive) | – |
| CCOC(=O)c1c(-c2ccccc2)oc2cc(Br)c(O)c(C=O)c12 | – | 2.91 µM (active) |
| CCOC(=O)c1ccc(NC(=O)C2CC(=O)N(c3ccc4c(c3)OCCO4)C2)cc1 (centres undefined) | -0.605% (inactive) | – |
| CCOC(=O)[C@@H]1[C@H]2COc3ccc(Br)cc3[C@H]2N2C(=O)N(c3ccc(C)cc3)C(=O)[C@@]12C | 0.91% (inactive) | – |
| Cc1nc2cc(C(F)(F)F)ccc2n1CCNc1nc(-c2cc(Cl)c(N)c(Cl)c2)cs1 | – | 23.1 µM (active) |
| COc1ccc2nc(N3CCCC(O)C3)c(C#N)cc2c1 (centres undefined) | 6.88% (inactive) | – |
| CCN(C(=O)COC(=O)CCOc1cccc(C)c1)c1c(N)n(Cc2ccccc2)c(=O)[nH]c1=O | 0.756% (inactive) | – |
| CC(C)(C)c1nnc2sc(SCC(O)=C(C#N)c3nc4ccccc4[nH]3)nn2c1=O | -7.27% (inactive) | – |
| Nc1nc(-c2sc3nc4c(cc3c2N)CCCC4)nc(N2CCOCC2)n1 | – | 6.51 µM (active) |
| Cc1ccc(S(=O)(=O)NCC(=O)NNC(=O)c2ccc(Br)cc2)cc1C | 5.77% (inactive) | – |
| O=C(O)C1=C[C@H](c2cccs2)C[C@H](OCCCCO)O1 | -0.726% (inactive) | – |
| COc1cc(C(=O)NCC(=O)N2CC=C(c3ccccc3)CC2)cc(OC)c1OC | 7.06% (inactive) | – |
| C=CCn1c(SCC(=O)NCC2CCCO2)nc2sc(C)c(C)c2c1=O (centres undefined) | 0.828% (inactive) | – |
| O=C(COC(=O)c1ccc(F)cc1)NCC1COc2ccccc2O1 (centres undefined) | -12.8% (inactive) | – |
